# Results filed as inconclusive are left out. Entries that show only a call come without a potency. A number with no mark means an inactive call. Calls of active or inactive are those of the source. Unless noted, calls follow the shape of the dose curve; as a rule, active = well fitted curve in the direction sought with a large enough effect in the repeat runs; inconclusive = weak or mixed curves; inactive = no such curve, though single readings can be large; an effect the other way counts as inactive or inconclusive.
# Experiments:
# [1] = target: Luciferin 4-monooxygenase (Photinus pyralis) (UniProt P08659); assay: qHTS assay to identify small molecule inhibitors of firefly luciferase (AID 1224835); also: nearly all actives have a fitted effect of over 25% in size; also: potency is read from the fitted curve at half-maximal effect
# Chain of Luciferin 4-monooxygenase (Photinus pyralis) (P08659 whole entry, looked up): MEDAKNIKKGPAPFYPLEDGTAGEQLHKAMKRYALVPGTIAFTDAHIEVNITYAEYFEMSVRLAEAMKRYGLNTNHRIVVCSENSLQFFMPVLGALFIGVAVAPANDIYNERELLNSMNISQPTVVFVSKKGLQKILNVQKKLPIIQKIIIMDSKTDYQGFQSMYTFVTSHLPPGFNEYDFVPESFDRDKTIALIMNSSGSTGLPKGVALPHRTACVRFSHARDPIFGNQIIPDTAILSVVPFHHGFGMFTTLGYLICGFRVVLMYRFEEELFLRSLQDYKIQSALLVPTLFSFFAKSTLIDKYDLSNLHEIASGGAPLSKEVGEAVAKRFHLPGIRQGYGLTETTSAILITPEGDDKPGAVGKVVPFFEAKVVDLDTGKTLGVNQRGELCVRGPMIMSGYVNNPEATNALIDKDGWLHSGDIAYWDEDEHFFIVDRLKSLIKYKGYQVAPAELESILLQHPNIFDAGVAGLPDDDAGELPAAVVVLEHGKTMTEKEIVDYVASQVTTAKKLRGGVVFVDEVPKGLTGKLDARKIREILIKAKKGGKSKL
# In short: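 Inhibition of purified Photinus luciferase is measured by luminescence. Substrate levels (D-luciferin, ATP) sit at their KM values. Each compound is tested in a concentration series.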
# [2] = qHTS assay to identify small molecule agonists of the constitutive androstane receptor (CAR) signaling pathway - cell viability counter screen (AID 1224836); also: series mostly up to about 92 µM; nearly all actives have a fitted effect of over 45% in size
# In short: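 Counter screen multiplexed with the CAR reporter readout: HepG2 cells co-transfected with hCAR and the CYP2B6-2.2kb construct receive a 15-concentration compound series and 0.75 uM PK11195 (final), then CellTiter-Fluor fluorescence is read after 23 h.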
# [3] = qHTS assay to identify small molecule antagonists of the estrogen related receptor signaling pathway with the pleiotropic PPARgamma coactivator (PGC) from Tox21 10K library (AID 1224841; call rule not given here; also: actives are mostly falling curves and most rising ones were filed inactive; nearly all actives have a fitted effect of over 50% in size; also: potency is read from the fitted curve at half-maximal effect)
# In short: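 Each well held 2,000 PGC/ERR cells, pre-incubated six hours (37 C, 5% CO2). Test substances in DMSO were added by pin tool and left for 18 h at 37 C before luciferase detection by One-Glo.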
# [4] = qHTS assay to identify small molecule agonists of the estrogen related receptor signaling pathway with the pleiotropic PPARgamma coactivator (PGC) from Tox21 10K library (AID 1224842); also: nearly all actives have a fitted effect of over 15% in size; also: potency is read from the fitted curve at half-maximal effect
# In short: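 Luminescence from One-Glo (30 min, room temperature) measured after PGC/ERR cells had 18 h at 37 C with pinned compound (23 nL in DMSO). Cells had been seeded at 2,000 per well and pre-incubated 6 h.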
# [5] = target: Thyrotropin receptor (Homo sapiens) (UniProt P16473); assay: qHTS assay to identify small molecule agonists of the thyroid stimulating hormone receptor (TSHR) signaling pathway (AID 1224843; calls by dose curve; also: nearly all actives have a fitted effect of over 45% in size; also: potency is read from the fitted curve at half-maximal effect)
# Chain of Thyrotropin receptor (Homo sapiens) (P16473 whole entry, looked up): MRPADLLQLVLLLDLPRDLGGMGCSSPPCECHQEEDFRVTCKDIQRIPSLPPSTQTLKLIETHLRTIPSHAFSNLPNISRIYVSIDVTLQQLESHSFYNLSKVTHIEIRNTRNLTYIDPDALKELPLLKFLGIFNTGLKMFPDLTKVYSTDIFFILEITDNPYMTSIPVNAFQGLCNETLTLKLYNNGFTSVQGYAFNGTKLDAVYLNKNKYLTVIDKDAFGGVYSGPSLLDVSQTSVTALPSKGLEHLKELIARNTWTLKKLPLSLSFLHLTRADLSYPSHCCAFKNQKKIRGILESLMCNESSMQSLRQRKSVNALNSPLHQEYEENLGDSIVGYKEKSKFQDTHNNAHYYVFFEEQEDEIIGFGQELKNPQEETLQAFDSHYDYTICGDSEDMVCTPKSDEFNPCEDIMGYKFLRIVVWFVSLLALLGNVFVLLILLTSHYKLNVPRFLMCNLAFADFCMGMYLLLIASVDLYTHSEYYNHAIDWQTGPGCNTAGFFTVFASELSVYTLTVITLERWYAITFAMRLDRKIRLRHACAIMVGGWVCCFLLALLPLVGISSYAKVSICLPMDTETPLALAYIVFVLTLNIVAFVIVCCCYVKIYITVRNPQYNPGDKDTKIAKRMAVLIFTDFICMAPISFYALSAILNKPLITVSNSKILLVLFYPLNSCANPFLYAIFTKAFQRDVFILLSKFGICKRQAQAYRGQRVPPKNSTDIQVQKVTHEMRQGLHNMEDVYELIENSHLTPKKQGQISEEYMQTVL
# In short: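 Screening of the Tox21 10K collection used HEK293 cells engineered with TSHR at 800 cells per well. After a 30-min room-temperature compound exposure, HTRF cAMP reagents were added and fluorescence recorded 1 h later.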
# [6] = qHTS assay to identify small molecule antagonists of the constitutive androstane receptor (CAR) signaling pathway - cell viability counter screen (AID 1224837); also: nearly all actives have a fitted effect of over 45% in size; also: potency is read from the fitted curve at half-maximal effect
# In short: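 Using CellTiter-Fluor, viability is scored in HepG2 cells stably carrying hCAR and a 2.2kb CYP2B6 reporter after 23 hr compound exposure across 15 concentrations, with CITCO present at 50 nM.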
# [7] = target: Nuclear receptor subfamily 1 group I member 3 (Homo sapiens) (UniProt Q14994); assay: qHTS assay to identify small molecule antagonists of the constitutive androstane receptor (CAR) signaling pathway (AID 1224838);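 also: HepG2 cells stably expressing hCAR with CYP2B6 luciferase reporter stimulated by CITCO; nearly all actives have a fitted effect of over 40% in size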; also: potency is read from the fitted curve at half-maximal effect
# Chain of Nuclear receptor subfamily 1 group I member 3 (Homo sapiens) (Q14994 whole entry, looked up): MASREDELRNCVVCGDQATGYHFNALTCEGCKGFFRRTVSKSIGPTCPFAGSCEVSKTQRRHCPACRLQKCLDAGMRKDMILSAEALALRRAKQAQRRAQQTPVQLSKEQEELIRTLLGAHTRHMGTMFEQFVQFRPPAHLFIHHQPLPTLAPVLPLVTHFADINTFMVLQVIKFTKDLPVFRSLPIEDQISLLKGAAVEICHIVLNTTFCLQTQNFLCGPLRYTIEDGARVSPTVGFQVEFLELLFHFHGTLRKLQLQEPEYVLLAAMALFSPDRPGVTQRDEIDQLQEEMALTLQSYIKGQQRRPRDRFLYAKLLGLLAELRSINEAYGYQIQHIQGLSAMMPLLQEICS
# In short: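 Reporter luminescence was quantified after 24 h exposure of hCAR/CYP2B6-2.2kb double-stable HepG2 cells to compounds at 15 concentrations in the presence of 50 nM CITCO final.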
# [8] = target: Nuclear receptor subfamily 1 group I member 3 (Homo sapiens) (UniProt Q14994); assay: qHTS assay to identify small molecule agonists of the constitutive androstane receptor (CAR) signaling pathway (AID 1224839); also: nearly all actives have a fitted effect of over 15% in size; also: potency is read from the fitted curve at half-maximal effect
# In short: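 A 15-concentration quantitative screen uses HepG2 cells co-transfected stably with human CAR and CYP2B6-2.2kb reporter. Treatment lasts 24 h with 0.75 uM PK11195 final present; ONE-Glo luminescence is the signal.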
# [9] = qHTS assay to identify small molecule antagonists of the estrogen related receptor signaling pathway with the pleiotropic PPARgamma coactivator (PGC) from Tox21 10K library - cell viability counter screen (AID 1224840; active = well fitted cell-killing curve with a large enough effect in the repeat runs, not every such curve was filed as active; also: nearly all actives have a fitted effect of over 40% in size; also: potency is read from the fitted curve at half-maximal effect)
# In short: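 Here the PGC/ERR cells serve as a cytotoxicity control: they are exposed to compounds for 17.5 hours at 37 C, and live-cell signal is quantified using CellTiter-Fluor fluorescence.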
# [10] = qHTS assay to identify small molecule agonists of the hypoxia (HIF-1) signaling pathway - cell viability counter screen (AID 1224844; calls by dose curve; also: nearly all actives have a fitted effect of over 50% in size; also: potency is read from the fitted curve at half-maximal effect)
# In short: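 Multiplexed with the HRE beta-lactamase assay, this viability read used CellTiter-Glo luminescence (30 min, RT) on HRE-bla ME-180 cells treated 17 hrs with compounds in 0.5% dialyzed FBS medium.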
Structure (SMILES),Potency [1],Potency [2],Potency [3],Potency [4],Potency [5],Potency [6],Potency [7],Potency [8],Potency [9],Potency [10]
CCCOC(C(=O)OC1CCN(C)CC1)(c1ccccc1)c1ccccc1,inactive,inactive,inactive,inactive,inactive,–,–,–,–,–
COc1ccc(C(=O)Nc2nc3ccccc3c(NCc3ccccc3)c2C#N)cc1,inactive,–,–,inactive,inactive,inactive,inactive,21.7 µM (active),inactive,–
CCCCC(CC)CN1C(=O)C2C3C=CC(C3)C2C1=O (stereo not given),inactive,inactive,inactive,inactive,–,–,inactive,–,inactive,inactive
COc1cc(Cl)c(OC)cc1N,inactive,inactive,–,–,–,inactive,–,–,inactive,inactive
Cc1ccccc1S(=O)(=O)O,inactive,inactive,–,–,inactive,inactive,–,–,inactive,inactive
C#Cc1cccc(Nc2ncnc3cc(OCCOC)c(OCCOC)cc23)c1,inactive,inactive,8.41 µM (active),inactive,inactive,–,inactive,7.5 µM (active),inactive,inactive
COc1ccc2cccc(CCNC(C)=O)c2c1,inactive,inactive,–,–,–,–,inactive,–,inactive,inactive
CC(C)(C)OCC1CO1 (stereo not given),inactive,inactive,–,–,inactive,–,–,–,inactive,inactive
CCOc1ccc(N)c([N+](=O)[O-])c1,inactive,–,inactive,inactive,–,inactive,inactive,inactive,inactive,inactive
CC(C)CC(=O)C1C(=O)c2ccccc2C1=O,inactive,inactive,27.3 µM (active),inactive,inactive,–,inactive,–,–,inactive
CN1CCC(N(Cc2cccs2)c2ccccc2)CC1,inactive,inactive,inactive,inactive,–,–,inactive,inactive,inactive,inactive
CCCCCC[C@@H](O)C/C=C\CCCCCCCC(=O)OC,inactive,inactive,inactive,inactive,inactive,–,–,–,inactive,inactive
CCCCCCCCCCCCCCCCCCOS(=O)(=O)O,inactive,inactive,–,inactive,–,–,–,–,–,38.9 µM (active)
NCC(=O)CCC(=O)O,inactive,inactive,–,–,inactive,–,–,–,inactive,inactive
CC[N+](C)(CC)CCOC(=O)C(O)(c1ccccc1)C1CCCCC1 (stereo not given),inactive,inactive,–,inactive,inactive,–,–,–,inactive,inactive
CCCCCCCCO[C@@H]1O[C@H](CO)[C@@H](O)[C@H](O)[C@H]1O,inactive,inactive,–,–,inactive,inactive,–,–,inactive,inactive
CCCCC(=O)OCC(=O)[C@H]1[C@H](C)C[C@H]2[C@@H]3C[C@H](F)C4=CC(=O)C=C[C@]4(C)[C@@]3(F)[C@@H](O)C[C@@]21C,inactive,inactive,–,–,inactive,–,inactive,inactive,inactive,–
COc1ccc(C(=O)c2ccc(OC)cc2O)c(O)c1,28.5 µM (active),inactive,inactive,4.89 µM (active),inactive,–,inactive,9.76 µM (active),inactive,inactive
C[C@@H](c1ncncc1F)C(O)(Cn1cncn1)c1ccc(F)cc1F (stereo not given in full),inactive,inactive,inactive,inactive,inactive,–,–,–,inactive,inactive
COCCCN1CCC(NC(=O)c2cc(Cl)c(N)c3c2OCC3)CC1,inactive,inactive,inactive,inactive,inactive,–,inactive,inactive,inactive,inactive

Structure (SMILES),Potency [1],Potency [2],Potency [3],Potency [4],Potency [5],Potency [6],Potency [7],Potency [8],Potency [9],Potency [10]
C=CC(=O)OCCOCCOC(=O)C=C,inactive,–,–,9.73 µM (active),–,61.4 µM (active),–,–,30.8 µM (active),–
CC(C)C[C@H]1C(=O)N2CCC[C@H]2[C@]2(O)O[C@](NC(=O)[C@@H]3C=C4c5cccc6[nH]c(Br)c(c56)C[C@H]4N(C)C3)(C(C)C)C(=O)N12,inactive,–,16.4 µM (active),inactive,inactive,–,inactive,–,–,inactive
OC(CN1CCC(Cc2ccc(F)cc2)CC1)c1ccc(Cl)cc1 (stereo not given),inactive,–,–,–,–,–,23.7 µM (active),inactive,–,inactive
Clc1ccc2c(c1)CCc1cccnc1C2=C1CCNCC1,inactive,–,–,–,–,inactive,–,–,–,inactive
CCOC(=O)C1=C[C@]2(CC)CCCN3CCc4c(n1c1ccccc41)[C@@H]32,inactive,–,–,–,18.8 µM (active),–,inactive,–,inactive,–
O=C(c1ccc(F)cc1)C1CCN(CCn2c(=S)[nH]c3ccccc3c2=O)CC1,inactive,–,26.6 µM (active),inactive,inactive,inactive,inactive,inactive,–,21.3 µM (active)
CCOCC(O)COc1ccc(NC(=O)CC[S+](C)C)cc1 (stereo not given),inactive,–,–,–,inactive,–,inactive,–,inactive,inactive
O=C(Nc1ccc(S(=O)(=O)N2CCOCC2)cc1)c1cc(Cl)ccc1NS(=O)(=O)c1ccc(Cl)s1,inactive,–,inactive,inactive,inactive,inactive,–,–,inactive,inactive
COC(=O)c1ccc(I)cc1S(=O)(=O)NC(=O)Nc1nc(C)nc(OC)n1,inactive,–,–,–,inactive,inactive,inactive,inactive,inactive,inactive
CNCCCCOc1ccccc1Cc1ccccc1,inactive,–,–,–,inactive,–,–,inactive,29.8 µM (active),inactive
CN(C)CCCN1c2ccccc2Sc2ccccc21,inactive,–,inactive,inactive,–,–,inactive,inactive,inactive,–
CCC(C)(C)CC,inactive,–,–,inactive,–,–,inactive,inactive,inactive,inactive
CCC(Cl)CCC(Cl)C(Cl)CC(Cl)C(Cl)C(Cl)CCl (stereo not given),inactive,–,–,inactive,inactive,–,inactive,–,inactive,inactive
O=C(NCC1CN(c2ccc(N3CCOCC3=O)cc2)C(=O)O1)c1ccc(Cl)s1 (stereo not given),inactive,–,–,inactive,inactive,inactive,–,–,inactive,inactive
CCOC(=O)Cc1cccc2ccccc12,inactive,–,inactive,inactive,–,–,inactive,30.6 µM (active),inactive,inactive
CN1CCC(=C2c3ccccc3Sc3ccccc32)CC1,inactive,–,inactive,inactive,–,–,inactive,–,inactive,–
CNCCCN1c2ccccc2CCc2ccccc21,inactive,–,–,–,inactive,–,inactive,–,inactive,–
CCc1cc(C2=C(C(=O)O)N(c3ccccc3C(F)(F)F)S(=O)(=O)c3ccccc32)cc2c1OCO2,inactive,–,30.3 µM (active),inactive,–,–,–,inactive,–,21.6 µM (active)
CC(=O)c1ccc2c(c1)N(CCCN1CCC(CCO)CC1)c1ccccc1S2,inactive,–,–,–,–,–,–,inactive,inactive,–
CCN(CC)c1ccc(C(=C2C=CC(=[N+](CC)CC)C=C2)c2cc(S(=O)(=O)O)ccc2S(=O)(=O)[O-])cc1,12.3 µM (active),–,11.9 µM (active),inactive,–,–,11.9 µM (active),inactive,–,–

Structure (SMILES),Potency [1],Potency [2],Potency [3],Potency [4],Potency [5],Potency [6],Potency [7],Potency [8],Potency [9],Potency [10]
O=C1CCC(=O)O1,inactive,–,inactive,inactive,–,–,inactive,–,inactive,inactive
O=P(O)(OCc1ccccc1)OCc1ccccc1,inactive,–,–,–,inactive,inactive,–,–,inactive,inactive
CCCCCCCCCCCC(=O)OC[C@@H](O)[C@H]1OC[C@H](OCCO)[C@H]1OCCO,inactive,–,–,–,inactive,inactive,inactive,inactive,inactive,inactive
CCC(=O)O[C@]1(C(=O)CCl)[C@@H](C)C[C@H]2[C@@H]3CCC4=CC(=O)C=C[C@]4(C)[C@@]3(F)[C@@H](O)C[C@@]21C,inactive,–,inactive,inactive,inactive,inactive,inactive,–,inactive,–
Cc1ccc(C(=O)Oc2ccc(C(O)CNC(C)(C)C)cc2OC(=O)c2ccc(C)cc2)cc1 (stereo not given),inactive,–,–,–,0.0473 µM (active),inactive,–,–,inactive,inactive
CN(C)CCN(Cc1ccsc1)c1ccccn1,inactive,–,–,–,–,inactive,inactive,inactive,inactive,inactive
Cc1oc2c(NC(=O)c3c(Cl)cccc3Cl)cccc2c1C(C)(C)O,inactive,–,–,inactive,–,inactive,5.45 µM (active),inactive,–,inactive
CCCCc1ncc(/C=C(\Cc2cccs2)C(=O)O)n1Cc1ccc(C(=O)O)cc1,inactive,–,–,–,inactive,inactive,inactive,inactive,inactive,inactive
ClCCOCCOCCCl,inactive,–,inactive,inactive,inactive,inactive,–,–,inactive,inactive
CCCC(=O)Nc1ccc(O)c(C(C)=O)c1,inactive,–,–,–,inactive,inactive,inactive,–,inactive,inactive
CCN(CC)CCNC(=O)c1cc(Br)c(N)cc1OC,inactive,–,inactive,inactive,inactive,inactive,inactive,–,inactive,inactive
OC(C#CCN1CCCC1)(c1ccccc1)c1ccccc1,inactive,–,inactive,inactive,inactive,inactive,–,–,inactive,inactive
Cc1ccc(C(C)OC(=O)C2(C)CCC(C(=O)O)C2(C)C)cc1 (stereo not given),inactive,–,–,–,inactive,inactive,–,–,inactive,inactive
OCCN1CCN(CCCN2c3ccccc3C=Cc3ccccc32)CC1,inactive,–,–,–,inactive,–,inactive,inactive,inactive,inactive
CN(C)CCN(Cc1ccc(Cl)cc1)c1ccccn1,inactive,–,–,–,inactive,inactive,inactive,inactive,inactive,inactive
O=C1c2ccccc2S(=O)(=O)N1CCCCN1CCN(c2ncccn2)CC1,–,inactive,–,–,inactive,inactive,inactive,inactive,inactive,inactive
C=CCOC(=O)CCC1CCCCC1,–,inactive,inactive,inactive,inactive,inactive,inactive,inactive,inactive,inactive
NCCCN1CCOCC1,–,inactive,inactive,inactive,inactive,inactive,inactive,inactive,inactive,inactive
CCCCOC(=O)CCCCCCCC(=O)OCCCC,–,inactive,inactive,inactive,inactive,inactive,inactive,–,inactive,inactive

# Reference: PubChem BioAssay (Tox21)
